# Measurements as given in PubChem BioAssay (Tox21).
# Records with an inconclusive call do not appear. Entries that show only a call come without a potency. Activity calls are given as the source filed them. Calls come from the whole dose curve.
# Assay: p53 small molecule agonists, cell-based qHTS assay with human liver microsomes (AID 1963577);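 note: p53 response element beta-lactamase reporter cells with liver microsomes plus NADPH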
# Outline: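 Compounds act here after metabolic activation: human liver microsomes and NADPH, both at 0.5 mg/mL final, were co-added to p53RE-bla cells. Incubation ran 16 h at 37 C, followed by LiveBLAzer detection.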
Structure (SMILES),Potency,activation
O=[N+]([O-])c1cc(C2CCCCC2)c(O)c([N+](=O)[O-])c1,inactive,
CCN(CC)c1ccc2c(c1)Oc1cc(N(CC)CC)ccc1C21OC(=O)c2ccccc21,inactive,
CCCCCCCCCCCCCCC[C@H](O)[C@@H](N)CO,inactive,
O=C(Nc1cccc(C(F)(F)F)c1)c1cc(Br)cc(Br)c1O,inactive,
O=C(Nc1ccc(Cl)c(Cl)c1)c1cc(Cl)cc(Cl)c1O,inactive,
CCCCN(CCN(CCCC)C(=O)N1CCOCC1)C(=O)N1CCOCC1,inactive,
CCCC/C=C/C=C\C=O,inactive,
O=C(Cl)c1ccc(F)c(Cl)c1,inactive,
CCCCCCCCOC(=O)c1cc(O)c(O)c(O)c1,inactive,
CCCOc1sc(C(=O)N2CCC(c3cc(CN)ccc3F)CC2)c(C)c1Br,inactive,
Cc1cc(C2CCCCC2)n(O)c(=O)c1,inactive,
CC(C)(C)c1cc(O)c(C(C)(C)C)cc1O,inactive,
O=S(=O)(O)c1cc(S(=O)(=O)O)c2ccc3c(S(=O)(=O)O)cc(S(=O)(=O)O)c4ccc1c2c43,,-0.621% [at 13.5 µM] (inactive)
CNCC(O)c1ccc(O)c(O)c1 (stereo not given),inactive,
C=COCCOCCOC=C,inactive,
